The results in this text go back to PubChem BioAssay.

The nature of assay [1]: yeast TOR pathway RPL19A-GFP modulators, primary screen, cell-based, S. cerevisiae, multiplex flow cytometry (AID 1862; in the data active = percent of DMSO control GFP below about 86%;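 note: lower values mimic rapamycin by blocking the RPL19A rise seen in DMSO cells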). The following applies: S. cerevisiae RPL19A-GFP strain, flow cytometry fluorescence, 3 h; at 10 µM; stronger effect = lower value. In general terms: Flow cytometry measures light scatter and fluorescence of single cells or particles in a stream.
Assay [2] can be described thus: modulators of MEP2-GFP levels in yeast, primary screen, S. cerevisiae, multiplex flow cytometry (AID 1867;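 active = GFP response, as percent of the DMSO control, above the screen-wide mean plus 3 SD, about 139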;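 note: median GFP channel fluorescence of barcode-gated MEP2-GFP cells measured by flow cytometry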). The conditions noted are these: S. cerevisiae MEP2-GFP strain, 3 h, at 10 µM, stronger effect = higher value, 100% means same as DMSO wells.
The nature of assay [3]: modulators of CIT2-GFP expression in yeast, primary screen, S. cerevisiae, GFP fusion, multiplex flow cytometry (AID 1870;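 active = percent response above a set limit, the screen-wide mean plus 3 SD, cut at about 130% in these data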;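 note: barcoded CIT2-GFP strain pooled with four other GFP strains with rapamycin as positive control; median GFP fluorescence per well over plate mean of DMSO wells so 100% = DMSO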). The following applies: 3 h, at 10 µM, stronger effect = higher value.
Assay [4] is described as follows: modulators of LAP4-GFP expression in yeast, primary screen, S. cerevisiae, multiplex flow cytometry (AID 1873;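 active = GFP signal, as percent of the solvent control, above the screen mean plus 3 SD, about 149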). The following applies: 3 h, at 10 µM, stronger effect = higher value.
The nature of assay [5]: modulators of AGP1-GFP expression in yeast TOR pathway, primary screen, cell-based, multiplex flow cytometry, S. cerevisiae (AID 1887;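 active = GFP signal above the screen-wide mean plus 3 SD, that is over about 124.5% of the solvent control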;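 note: AGP1-GFP fusion strain of S. cerevisiae within a five-strain barcoded multiplex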). The following applies: 3 h, at 10 µM, stronger effect = higher value.
Assay [6] is described as follows: inhibitors of CD8+ T cell-vesicle binding, pilot screen, LFA-1/ICAM-1 modulator project, MLPCN validation set, flow cytometry (AID 2523;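 active = response below a set limit, under 55% cells CD8-positive and vesicle-bound, and CD8 cells' 90th-percentile brightness under 279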;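 for vesicle binding response: mean PE anti-B7-1 fluorescence of CD8+ cells relative to row control; 100% = QL9-loaded vesicles with DMSO vehicle in the same plate row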). The conditions noted are these: 2C mouse CD8+ T cells, at 7 µM, stronger effect = lower value; double positive events: measured here: CD8+/vesicle+ event percentage.
Assay [7] addresses Integrin beta-1 (Homo sapiens) + Integrin alpha-4 (Homo sapiens) (UniProt P13612+P05556). Nature of the assay: inhibition of HUTS-21 binding to VLA-4, pilot screen, VLA-4 allosteric modulator project, U937 cells, HUTS-21 mAb, flow cytometry, validation set (AID 2674;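 active = inhibition above 50%, about 3 SD of the validation set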;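 note: antibody binding induced by the VLA-4 ligand LDV present at three times its Kd; 0% = LDV ligand with antibody and no compound and 100% = antibody without LDV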). The conditions noted are these: HUTS-21 LIBS mAb binding, at 6.7 µM, stronger effect = higher value, binding induced by LDV ligand.

Assay [8] is described as follows: superoxide lowering in aged yeast cells, pilot screen, validation compound set (AID 2706;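 active = superoxide response below 65% of plate, a cut near 3 SD across the whole screen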;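 note: yeast exposed to compound for one week at 30 degrees C before staining; 100% = mean of all compound wells on the same plate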). The conditions noted are these: S. cerevisiae aging, superoxide DHE fluorescence; at 10 µM; stronger effect = lower value.
For assay [9], the target named is Beta-adrenergic receptor kinase 1 (Homo sapiens) (UniProt P25098). Nature of the assay: GRK2 binders displacing RNA aptamer, biochemical, validation, human GRK2, bead flow cytometry (AID 488806;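 active = aptamer binding inhibition above 30%, about 3 SD of noise from non-fluorescent compounds; inactive = inhibition at or below 30%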). The following applies: bead-bound GRK2, FAM-aptamer displacement, at 10 µM, stronger effect = higher value.
Chain of Beta-adrenergic receptor kinase 1 (Homo sapiens) (P25098 whole entry, looked up): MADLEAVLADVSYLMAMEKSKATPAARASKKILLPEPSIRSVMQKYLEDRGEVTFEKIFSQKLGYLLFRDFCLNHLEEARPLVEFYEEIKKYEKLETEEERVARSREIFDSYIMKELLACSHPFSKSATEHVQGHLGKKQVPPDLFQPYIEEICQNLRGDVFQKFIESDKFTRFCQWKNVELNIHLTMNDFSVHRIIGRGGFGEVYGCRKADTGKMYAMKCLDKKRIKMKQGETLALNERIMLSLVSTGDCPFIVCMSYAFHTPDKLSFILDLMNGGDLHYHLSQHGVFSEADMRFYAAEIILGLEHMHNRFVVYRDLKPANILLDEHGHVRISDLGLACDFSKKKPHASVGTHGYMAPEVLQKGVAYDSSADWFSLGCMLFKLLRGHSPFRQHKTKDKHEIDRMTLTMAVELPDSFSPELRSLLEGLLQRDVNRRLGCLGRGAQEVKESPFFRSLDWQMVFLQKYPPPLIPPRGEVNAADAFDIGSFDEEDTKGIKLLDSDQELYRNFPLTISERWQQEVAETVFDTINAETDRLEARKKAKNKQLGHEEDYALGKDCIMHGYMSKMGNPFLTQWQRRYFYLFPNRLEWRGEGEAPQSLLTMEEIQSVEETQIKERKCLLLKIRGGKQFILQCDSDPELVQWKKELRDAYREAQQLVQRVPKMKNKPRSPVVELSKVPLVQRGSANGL
The target in assay [10] is Beta-2 adrenergic receptor (Homo sapiens) (UniProt P07550). Nature of the assay: beta2AR agonists driving receptor internalization, pilot screen, cell-based, FAP fluorogen, flow cytometry, validation set (AID 504459;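 active = percent response above 42, roughly 3 SD of non-fluorescent test compounds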;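 note: agonist-driven loss of surface beta2AR via internalization measured by FAP dye flow cytometry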). The following applies: Am2.2-beta2AR cells, FAP surface receptor flow cytometry; at 10 µM; stronger effect = higher value.
Chain of Beta-2 adrenergic receptor (Homo sapiens) (P07550 whole entry, looked up): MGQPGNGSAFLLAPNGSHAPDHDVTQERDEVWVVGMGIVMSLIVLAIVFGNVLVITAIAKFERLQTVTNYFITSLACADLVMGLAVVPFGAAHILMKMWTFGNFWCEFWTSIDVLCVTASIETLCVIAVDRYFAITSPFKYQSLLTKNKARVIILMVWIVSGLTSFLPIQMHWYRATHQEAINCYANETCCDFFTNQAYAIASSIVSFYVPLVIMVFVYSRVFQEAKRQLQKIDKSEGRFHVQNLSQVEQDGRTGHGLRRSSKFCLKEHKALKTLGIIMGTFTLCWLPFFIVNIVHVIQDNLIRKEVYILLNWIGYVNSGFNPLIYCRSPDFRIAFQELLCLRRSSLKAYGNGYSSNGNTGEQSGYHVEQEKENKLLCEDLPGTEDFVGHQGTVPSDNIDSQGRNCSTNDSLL
Assay [11] addresses AP-2 complex subunit beta (Homo sapiens) (UniProt P63010). Nature of the assay: inhibitors of arrestin peptide binding to AP2, pilot screen, biochemical, validation set, GST-AP2 beads, flow cytometry (AID 504541).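 Note: AP2 carries R879A mutation and is captured from E. coli lysate; bead-bound FITC arrestin peptide fluorescence measuring arrestin peptide binding to AP2; 0% = DMSO wells and 100% = excess unlabeled arrestin peptide control.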 The following applies: FITC arrestin peptide, at 10 µM, stronger effect = higher value, AP2 beta2 appendage fragment, R879A mutant.
Assay [12] in a line: yeast V-ATPase proton transport modulators, S. cerevisiae, pHLuorin, HTS validation (AID 504600; in the data active = response above about 15%;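 note: plate controls were DMSO for no effect and reference compound for full effect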). The conditions noted are these: S. cerevisiae pHLuorin cytosolic pH, at 10 µM, stronger effect = higher value.
In assay [13] the test system is anti-desmoglein-3 scFv antibody binding to human DSG3. Nature of the assay: inhibitors of anti-DSG3 scFv binding to DSG3, pilot screen, biochemical, validation compound set, bead-based, flow cytometry (AID 588368;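 active = binding below the plate cutoff, the plate median minus 3 SD, with a reading above zero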;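 note: signal is the median channel fluorescence of bead-bound GFP antibody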). The following applies: Protein G beads, DSG3-Fc, scFv-GFP binding, at 10 µM, stronger effect = lower value.
The nature of assay [14]: inhibitors of fungal efflux pumps CDR1, CDR2, MDR1, pilot screen, validation compound set, multiplex, phenotypic (AID 588506;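 active = efflux inhibition above 0.42, the validation set average plus 4 SD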;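 note: Nile Red retained in cells so higher fluorescence means more efflux inhibition; 0 = negative control wells and 1 = enniatin B 25 µM full block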). The following applies: S. cerevisiae pump-expressing triplex, Nile Red efflux flow cytometry; at 10 µM; stronger effect = higher value; the pumps come from Candida albicans.
For assay [15], the target named is ATP-binding cassette sub-family B member 6 (Homo sapiens) (UniProt Q9NP58). Description: ABCB6 transporter inhibitors, pilot screen, K562-ABCB6 cells, flow cytometry, validation set (AID 588550;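 active = inhibition above the screen-wide mean plus 3 SD, about 51%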;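 note: 0% = DMSO wells and 100% = benzethonium chloride 70 µM positive control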). The following applies: K562-ABCB6 porphyrin accumulation, 1 h, at 10 µM, stronger effect = higher value.
Chain of ATP-binding cassette sub-family B member 6 (Homo sapiens) (Q9NP58 whole entry, looked up): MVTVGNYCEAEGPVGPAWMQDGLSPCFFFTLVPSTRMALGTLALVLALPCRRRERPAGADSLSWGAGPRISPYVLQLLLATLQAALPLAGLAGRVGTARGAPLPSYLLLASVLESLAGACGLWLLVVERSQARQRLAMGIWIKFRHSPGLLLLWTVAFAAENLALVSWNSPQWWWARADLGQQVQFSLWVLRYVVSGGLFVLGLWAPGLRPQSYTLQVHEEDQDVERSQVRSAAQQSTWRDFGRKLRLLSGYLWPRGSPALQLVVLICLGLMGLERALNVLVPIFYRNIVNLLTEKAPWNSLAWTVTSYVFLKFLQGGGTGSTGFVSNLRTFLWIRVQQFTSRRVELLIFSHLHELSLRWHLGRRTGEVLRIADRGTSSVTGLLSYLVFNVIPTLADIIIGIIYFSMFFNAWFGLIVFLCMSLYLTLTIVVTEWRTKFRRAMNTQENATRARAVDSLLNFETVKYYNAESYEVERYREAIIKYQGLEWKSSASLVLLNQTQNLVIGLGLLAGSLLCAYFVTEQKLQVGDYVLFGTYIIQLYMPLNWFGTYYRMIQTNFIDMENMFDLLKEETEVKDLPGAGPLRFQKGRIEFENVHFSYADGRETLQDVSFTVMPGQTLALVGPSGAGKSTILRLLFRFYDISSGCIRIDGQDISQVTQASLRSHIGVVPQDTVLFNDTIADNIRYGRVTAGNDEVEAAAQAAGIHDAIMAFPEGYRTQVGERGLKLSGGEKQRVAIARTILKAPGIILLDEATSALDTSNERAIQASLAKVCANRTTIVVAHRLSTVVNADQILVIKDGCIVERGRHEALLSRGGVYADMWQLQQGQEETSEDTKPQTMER
Assay [16] can be described thus: promoters of myeloid differentiation in arrested cells, primary screen, cell-based, GFP/MAC1 double positive, flow cytometry, validation set (AID 588685;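 active = differentiation response of at least 50%, scaled between solvent and reference control, from cells with both markers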;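 note: compound exposure lasts four days before antibody staining and flow analysis; 0% = DMSO wells and 100% = 5 µM fulvestrant positive control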). The conditions noted are these: ER-HoxA9 marrow cells, stronger effect = higher value, normalized: vehicle 0, fulvestrant 100.

Results filed as inconclusive are left out. Activity calls are given as the source filed them.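 Rule for the calls, unless noted: active = inhibition above 54%, about 3 SD of non-fluorescent compounds; inactive = the rest.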

Chain of AP-2 complex subunit beta (Homo sapiens) (P63010 whole entry, looked up, the tested form may be a part, one chain of several): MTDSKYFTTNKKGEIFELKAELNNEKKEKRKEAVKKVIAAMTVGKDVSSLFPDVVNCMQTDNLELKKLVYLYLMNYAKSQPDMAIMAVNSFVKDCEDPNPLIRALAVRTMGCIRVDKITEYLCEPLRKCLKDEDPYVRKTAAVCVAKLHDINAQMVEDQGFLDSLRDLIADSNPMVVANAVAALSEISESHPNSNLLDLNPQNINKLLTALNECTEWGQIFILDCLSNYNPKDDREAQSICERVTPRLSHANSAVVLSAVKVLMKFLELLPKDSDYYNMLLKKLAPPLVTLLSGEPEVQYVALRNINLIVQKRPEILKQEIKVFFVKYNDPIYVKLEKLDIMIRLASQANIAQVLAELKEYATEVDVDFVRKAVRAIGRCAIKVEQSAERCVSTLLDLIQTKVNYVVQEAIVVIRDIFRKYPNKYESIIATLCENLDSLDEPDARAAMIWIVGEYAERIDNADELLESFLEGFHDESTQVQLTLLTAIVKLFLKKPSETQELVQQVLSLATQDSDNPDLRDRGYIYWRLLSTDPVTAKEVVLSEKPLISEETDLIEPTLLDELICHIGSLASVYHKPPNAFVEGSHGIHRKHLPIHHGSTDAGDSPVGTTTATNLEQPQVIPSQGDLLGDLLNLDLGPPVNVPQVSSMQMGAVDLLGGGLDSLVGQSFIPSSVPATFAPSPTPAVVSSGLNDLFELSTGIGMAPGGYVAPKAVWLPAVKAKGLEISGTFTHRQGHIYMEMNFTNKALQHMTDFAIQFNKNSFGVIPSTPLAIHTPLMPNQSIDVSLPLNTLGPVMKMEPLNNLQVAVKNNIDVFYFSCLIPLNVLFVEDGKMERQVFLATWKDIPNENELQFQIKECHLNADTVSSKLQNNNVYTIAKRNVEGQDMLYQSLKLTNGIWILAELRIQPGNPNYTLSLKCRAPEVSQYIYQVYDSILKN
Chain of Integrin beta-1 (Homo sapiens) + Integrin alpha-4 (Homo sapiens) (P05556 whole entry, looked up): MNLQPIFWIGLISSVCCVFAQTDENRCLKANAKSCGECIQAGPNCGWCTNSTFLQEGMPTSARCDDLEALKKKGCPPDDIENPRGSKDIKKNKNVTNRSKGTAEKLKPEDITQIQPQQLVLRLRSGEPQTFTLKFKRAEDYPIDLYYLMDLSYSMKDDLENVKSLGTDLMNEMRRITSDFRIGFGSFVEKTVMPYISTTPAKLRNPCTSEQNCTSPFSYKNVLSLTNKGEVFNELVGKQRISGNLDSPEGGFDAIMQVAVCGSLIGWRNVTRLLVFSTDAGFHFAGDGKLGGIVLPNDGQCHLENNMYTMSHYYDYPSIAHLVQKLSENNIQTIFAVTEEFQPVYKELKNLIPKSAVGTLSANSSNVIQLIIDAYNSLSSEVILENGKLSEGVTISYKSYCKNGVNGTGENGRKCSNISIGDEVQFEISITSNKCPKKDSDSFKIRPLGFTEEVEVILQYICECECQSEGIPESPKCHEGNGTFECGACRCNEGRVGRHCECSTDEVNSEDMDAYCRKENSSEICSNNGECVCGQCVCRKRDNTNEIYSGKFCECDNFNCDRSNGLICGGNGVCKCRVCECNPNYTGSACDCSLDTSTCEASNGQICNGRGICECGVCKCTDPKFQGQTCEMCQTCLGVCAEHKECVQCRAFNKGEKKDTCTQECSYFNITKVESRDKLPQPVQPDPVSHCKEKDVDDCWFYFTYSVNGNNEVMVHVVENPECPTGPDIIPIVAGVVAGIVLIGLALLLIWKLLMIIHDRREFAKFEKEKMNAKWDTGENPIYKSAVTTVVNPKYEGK
Chain of Integrin beta-1 (Homo sapiens) + Integrin alpha-4 (Homo sapiens) (P13612 whole entry, looked up): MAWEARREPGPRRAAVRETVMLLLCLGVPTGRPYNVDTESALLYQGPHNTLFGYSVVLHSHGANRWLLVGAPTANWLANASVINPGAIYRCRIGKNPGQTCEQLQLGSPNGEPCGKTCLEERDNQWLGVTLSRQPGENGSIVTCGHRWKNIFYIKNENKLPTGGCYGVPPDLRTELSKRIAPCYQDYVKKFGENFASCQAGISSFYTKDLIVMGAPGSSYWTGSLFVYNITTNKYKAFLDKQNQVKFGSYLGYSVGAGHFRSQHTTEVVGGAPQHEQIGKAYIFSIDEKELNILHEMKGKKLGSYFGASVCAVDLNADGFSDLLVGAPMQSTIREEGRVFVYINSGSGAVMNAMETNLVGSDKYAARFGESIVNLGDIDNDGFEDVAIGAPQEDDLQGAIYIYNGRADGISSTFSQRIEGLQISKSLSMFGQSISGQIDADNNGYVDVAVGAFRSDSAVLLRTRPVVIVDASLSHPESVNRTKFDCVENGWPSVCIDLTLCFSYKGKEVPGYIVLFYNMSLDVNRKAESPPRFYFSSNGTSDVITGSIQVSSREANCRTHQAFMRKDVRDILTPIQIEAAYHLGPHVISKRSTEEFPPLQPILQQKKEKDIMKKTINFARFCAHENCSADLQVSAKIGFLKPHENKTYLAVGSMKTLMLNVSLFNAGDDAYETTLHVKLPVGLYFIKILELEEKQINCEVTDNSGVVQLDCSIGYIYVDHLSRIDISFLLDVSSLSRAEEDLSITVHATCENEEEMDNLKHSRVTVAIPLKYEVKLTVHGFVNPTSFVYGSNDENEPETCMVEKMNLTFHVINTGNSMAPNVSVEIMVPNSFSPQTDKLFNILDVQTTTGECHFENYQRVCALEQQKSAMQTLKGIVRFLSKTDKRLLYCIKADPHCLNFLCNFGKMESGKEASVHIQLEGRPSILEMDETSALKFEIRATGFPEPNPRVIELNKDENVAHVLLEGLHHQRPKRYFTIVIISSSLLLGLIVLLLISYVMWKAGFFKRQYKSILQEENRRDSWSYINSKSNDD

For `c1ccc(CC2=NCCN2)cc1`, the percent of DMSO control GFP in assay [1] was 104% (inactive). The GFP response vs DMSO in assay [2] is 107% (inactive); in [4], 103% (inactive). In addition, the percent response of DMSO control in assay [3] was 100% (inactive). Besides, the GFP response, % of DMSO in [5] is 102% (inactive). The compound further returned a double positive events in assay [6] of 61.8%. Besides, the vesicle binding response in assay [6] was 181% (inactive). In addition, the figures for the inhibition in assay [7], in assay [11] and in assay [15] were 0% (inactive), -16.6% (inactive) and -5% (inactive), respectively. Besides, the superoxide response (% of plate) in [8] was 101% (inactive). Moreover, in assay [9], the aptamer binding inhibition was -2% (inactive). Besides, the response in assay [10] was -7.37% (inactive); in assay [12], 1.43% (inactive). In addition, the binding (% of control) in assay [13] was 98% (inactive). Also, in assay [14], the efflux inhibition (fraction of control) is -0.07 (inactive). Moreover, the differentiation response in [16] was 14.9% (inactive).
Consider `NNC(=O)c1cc(O)c(O)c(O)c1`, for which the percent of DMSO control GFP in assay [1] was 105% (inactive). The GFP response vs DMSO in [2] is 88.8% (inactive); in assay [4], 96% (inactive). Also, the percent response of DMSO control in assay [3] is 114% (inactive). The GFP response, % of DMSO in assay [5] is 106% (inactive). The same compound had a double positive events in [6] of 59%. In addition, in assay [6], the vesicle binding response is 149% (inactive). The results for the inhibition in [7], in [11] and in [15] were -1.49% (inactive), 12% (inactive) and 5% (inactive), respectively. Besides, the superoxide response (% of plate) in assay [8] is 93.7% (inactive). Besides, the aptamer binding inhibition in [9] is 4% (inactive). For the same compound, the response in [10] is -4.68% (inactive); in assay [12], 1.02% (inactive). In addition, in assay [13], the binding (% of control) was 91.2% (inactive). In [14], the efflux inhibition (fraction of control) was -0.1 (inactive). Further, the differentiation response in assay [16] is -2.69% (inactive).
For `Cc1cnc(NC(=O)C2=C(O)c3ccccc3S(=O)(=O)N2C)s1`, the percent of DMSO control GFP in [1] is 107% (inactive). Besides, the figures for the GFP response vs DMSO in assay [2] and in assay [4] were 112% (inactive) and 80.8% (inactive), respectively. In addition, the percent response of DMSO control in assay [3] is 88.4% (inactive). The GFP response, % of DMSO in [5] is 92.9% (inactive). This compound gave a double positive events in assay [6] of 65.2%. Also, the vesicle binding response in [6] is 958% (inactive). For the same compound, the inhibition (commonly the relative decrease from the control value, in per cent) in assay [7] is -6.68% (inactive); in [11] it was 8.13% (inactive); in assay [15] it was 14% (inactive). In addition, in assay [8], the superoxide response (% of plate) was 109% (inactive). In addition, the aptamer binding inhibition in [9] is 3% (inactive). Moreover, the response was 1.12% (inactive) in assay [10] and 1.87% (inactive) in [12]. Moreover, in assay [13], the binding (% of control) is 93.7% (inactive). In addition, in assay [14], the efflux inhibition (fraction of control) is 0.27 (inactive). Moreover, the differentiation response in assay [16] was 12% (inactive).
As for `Cc1ccc(S(=O)(=O)NC(=O)Nc2cc(C)ccc2F)cc1`, the percent of DMSO control GFP in [1] is 102% (inactive). Moreover, the GFP response vs DMSO in assay [2] is 105% (inactive); in assay [4], 82.2% (inactive). The percent response of DMSO control in assay [3] is 93.1% (inactive). In addition, the GFP response, % of DMSO in [5] was 96.5% (inactive). The compound also yielded a double positive events in assay [6] of 62.3%. In addition, the vesicle binding response in [6] is 1090% (inactive). Also, the inhibition in assay [7] was 2.66% (inactive); in [11], 56.9% (active); in [15], -2% (inactive). Further, the superoxide response (% of plate) in assay [8] was 110% (inactive). Besides, the aptamer binding inhibition in assay [9] was 2% (inactive). Besides, the response in assay [10] is -5.23% (inactive); in assay [12], -3.86% (inactive). Further, the binding (% of control) in assay [13] is 92.9% (inactive). Moreover, the efflux inhibition (fraction of control) in [14] is 0.64 (active). Besides, in assay [16], the differentiation response was 34.5% (inactive).
For the compound `CC(C)C1CC(CCNCc2ccc(N(C)C)cc2)(c2ccccc2)CCO1` (stereo not given), in [1], the percent of DMSO control GFP was 95.2% (inactive). Moreover, the GFP response vs DMSO in [2] was 105% (inactive); in assay [4], 76.5% (inactive). The percent response of DMSO control in assay [3] was 118% (inactive). For the same compound, the GFP response, % of DMSO in assay [5] is 87.7% (inactive). Besides, the double positive events in assay [6] came to 58.6%. Also, the vesicle binding response in [6] was 200% (inactive). In addition, the figures for the inhibition in [7], in assay [11] and in assay [15] were 9.37% (inactive), -7.09% (inactive) and 8% (inactive), respectively. The superoxide response (% of plate) in [8] was 112% (inactive). For the same compound, in [9], the aptamer binding inhibition is -4% (inactive). The results for the response in [10] and in assay [12] were 3.92% (inactive) and 0.42% (inactive), respectively. For the same compound, the binding (% of control) in assay [13] is 111% (inactive). Further, the efflux inhibition (fraction of control) in [14] is -0.09 (inactive). Moreover, in [16], the differentiation response was -1.64% (inactive).
